Composite z-score and z-score data for five compounds are collected here from PubChem BioAssay.

Test [1] relates to Wnt5a (protein binding on small-molecule microarray). Briefly: Wnt5a binders on small-molecule microarray, primary screen, biophysical, 635/667 nm fluorescence (AID 1142).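 Further: fluorescence read at 667 nm with signal to noise per printed feature.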 The settings on record: 635 nm fluorescence, higher = more signal.
The nature of test [2]: cell viability in Huh7 cells, primary screen, cytotoxicity control for HCV replication inhibitor project, CellTiter-Glo luminescence, basal, 48 h (AID 1143).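 Further: Huh7 hepatoma cells carrying a hepatitis C replication reporter with no stimulus; test concentration not given here.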 The settings on record: Huh7 HCV replicon, higher = more signal, called active from +8 up or from −8 down.
Test [3] can be described thus: P. aeruginosa biofilm formation inhibitors, primary screen, PAO1 strain, BacTiter-Glo luminescence, LB-PBS (AID 1144). The conditions noted are these: 12 h, higher = more signal.
Test [4] is described as follows: CREB reporter modulators without forskolin, primary screen, cell-based, PC12, CRE-LacZ reporter, unstimulated (AID 1145). The conditions noted are these: no forskolin, luminescence, 4.5 h, higher = more signal, called active from +8 up or from −8 down.
Test [5] can be described thus: CREB reporter modulators under forskolin, primary screen, cell-based, PC12, CRE-LacZ reporter, forskolin-stimulated (AID 1146).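 Further: PC12 cells with 6xCRE LacZ reporter stimulated by forskolin 10 µM; beta-galactosidase reporter signal reflecting CREB driven transcription.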 The conditions noted are these: luminescence, 4.5 h, higher = more signal, called active from +8 up or from −8 down.
The target in test [6] is Streptavidin (Streptomyces avidinii) (UniProt P22629). The experiment in a line: streptavidin binders on small-molecule microarray, primary screen, artefact control for SMM compound annotation, biophysical, 635/667 nm fluorescence (AID 1147).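 Further: signal reflects streptavidin binding to arrayed compounds as a control protein.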 The settings on record: streptavidin binding, higher = more signal.
Chain of Streptavidin (Streptomyces avidinii) (P22629 whole entry, looked up): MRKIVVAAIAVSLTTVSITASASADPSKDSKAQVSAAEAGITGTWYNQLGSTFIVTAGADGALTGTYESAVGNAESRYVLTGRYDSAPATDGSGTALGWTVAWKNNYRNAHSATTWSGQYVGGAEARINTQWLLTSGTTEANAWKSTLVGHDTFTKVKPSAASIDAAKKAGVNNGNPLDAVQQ
Test [7] in a line: small-molecule binders of probe aInhba, primary screen, biochemical, small-molecule microarray, 635/667 nm fluorescence (AID 1148).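 Further: score merges 667nm spot fluorescence with signal-to-noise for antibody binding to printed compounds.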 The conditions noted are these: higher = more signal.
The target in test [8] is Torsin-1A (Homo sapiens) (UniProt O14656). Briefly: torsin A binders from cell lysate, primary screen, small-molecule microarray, wild-type, 635/667 nm (AID 1149). The conditions noted are these: COS7 hTOR1A-WT lysate, 635 nm fluorescence, higher = more signal.
Chain of Torsin-1A (Homo sapiens) (O14656 whole entry, looked up): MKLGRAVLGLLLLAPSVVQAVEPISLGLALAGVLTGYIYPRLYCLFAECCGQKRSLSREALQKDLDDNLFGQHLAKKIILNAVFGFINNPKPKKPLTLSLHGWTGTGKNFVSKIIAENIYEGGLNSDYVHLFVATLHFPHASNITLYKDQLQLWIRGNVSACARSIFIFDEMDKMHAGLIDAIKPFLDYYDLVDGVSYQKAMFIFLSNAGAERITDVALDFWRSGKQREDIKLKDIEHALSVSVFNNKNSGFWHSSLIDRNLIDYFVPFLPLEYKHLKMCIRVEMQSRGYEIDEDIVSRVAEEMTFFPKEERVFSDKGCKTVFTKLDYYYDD
The target is the same in test [9]. The experiment in a line: small-molecule binders of mutant TOR1A in lysate, primary screen, cell lysate, small-molecule microarray, COS7 lysate, 635/667 nm fluorescence (AID 1150).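 Further: score pools 667 nm emission and signal to noise measuring lysate protein binding.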 The settings on record: COS7 hTOR1A mutant lysate, 635 nm fluorescence, higher = more signal.
Test [10] has as its system Sonic hedgehog protein (Shh). The experiment in a line: small-molecule binders of Shh protein, primary screen, biochemical, small-molecule microarray, 635/667 nm fluorescence (AID 1151).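 Further: Shh protein binding to compounds spotted on small-molecule microarray slides; score combines spot fluorescence intensity with signal-to-noise across triplicate slides.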 The conditions noted are these: small-molecule microarray binding, 635 nm fluorescence; higher = more signal.
A short description of test [11]: E. coli DRC41 culture turbidity changes, primary screen, E. coli filamentation inducer project, strain DRC41, OD650, 48 h (AID 1152).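 Further: E. coli MC1000 strain DRC41 lacking acrAB efflux pump and sulA.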 The settings on record: E. coli DRC41 (acrAB sulA), higher = more signal, called active from +8 up or from −8 down.
A short description of test [12]: small-molecule binders of probe aLefty1, primary screen, biochemical, small-molecule microarray, 635/667 nm fluorescence (AID 1153).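 Further: score merges spot fluorescence with signal-to-noise ratio from the scanned slide images.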 The conditions noted are these: higher = more signal.
The nature of test [13]: PSAC antagonists in infected red cells, primary screen, cell-based, P. falciparum Indochina, OD700, 1 h (AID 1154). The conditions noted are these: P. falciparum Indochina infected RBC osmotic lysis, higher = more signal, called active from +8 up or from −8 down.
Test [14] in a line: PSAC antagonists in infected red cells, primary screen, cell-based, P. falciparum Indochina, OD700, 2 h (AID 1155).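 Further: lysis reports solute entry through the parasite surface anion channel PSAC; channel blockers reduce lysis of infected cells.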 The settings on record: P. falciparum Indochina infected erythrocytes, osmotic lysis OD700; higher = more signal, called active from +8 up or from −8 down.
The nature of test [15]: osmotic lysis modulators in infected erythrocytes, primary screen, PSAC antagonist project, cell-based, P. falciparum Indochina, OD700, 3 h (AID 1156). The settings on record: higher = more signal, called active from +8 up or from −8 down.
A short description of test [16]: PSAC antagonists in infected red cells, primary screen, cell-based, P. falciparum Indochina, OD700, 18 h (AID 1157). The conditions noted are these: P. falciparum Indochina infected erythrocytes, osmotic lysis OD700, 18 h; higher = more signal, called active from +8 up or from −8 down.
Test [17] can be described thus: modulators of S6 phosphorylation in cells, primary screen, cell-based, A549, cytoblot, luminescence, serum-stimulated (AID 1158).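 Further: serum-stimulated A549 lung adenocarcinoma cells; signal is phosphorylated S6 detected by cytoblot immunostaining with HRP secondary.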 The settings on record: A549 phospho-S6 cytoblot, 5 h, higher = more signal.
Test [18] deals with NADPH oxidase 2 (Homo sapiens) (UniProt P04839). The experiment in a line: NOX2-dependent H2O2 signal modulators, primary screen, NOX inhibitor project, cell-based, HEK293-NOX2, PMA-stimulated, Amplex Red fluorescence (AID 1159). Further: test concentration not given here. The conditions noted are these: 45 min, higher = more signal, called active from +8 up or from −8 down.
Chain of NADPH oxidase 2 (Homo sapiens) (P04839 whole entry, looked up): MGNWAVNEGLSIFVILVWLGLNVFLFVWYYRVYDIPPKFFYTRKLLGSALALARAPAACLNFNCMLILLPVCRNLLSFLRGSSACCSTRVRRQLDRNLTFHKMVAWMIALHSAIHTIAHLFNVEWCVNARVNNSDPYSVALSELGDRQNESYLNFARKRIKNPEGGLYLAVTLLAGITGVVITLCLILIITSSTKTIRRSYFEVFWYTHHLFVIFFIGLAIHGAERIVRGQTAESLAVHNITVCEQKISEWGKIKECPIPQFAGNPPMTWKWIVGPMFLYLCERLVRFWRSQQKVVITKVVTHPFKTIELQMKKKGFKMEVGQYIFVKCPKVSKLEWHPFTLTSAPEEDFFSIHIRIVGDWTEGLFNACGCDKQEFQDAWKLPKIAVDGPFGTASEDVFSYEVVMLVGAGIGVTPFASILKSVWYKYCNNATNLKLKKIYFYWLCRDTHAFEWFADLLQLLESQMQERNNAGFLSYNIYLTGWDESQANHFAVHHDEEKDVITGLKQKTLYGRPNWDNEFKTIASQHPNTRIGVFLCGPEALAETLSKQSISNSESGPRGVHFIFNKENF
Test [19] addresses NADPH oxidase 4 (Homo sapiens) (UniProt Q9NPH5). Briefly: NOX4-dependent H2O2 signal modulators, primary screen, NOX inhibitor project, cell-based, HEK293-NOX4, tetracycline-induced, Amplex Red fluorescence (AID 1160). The settings on record: 45 min, higher = more signal, called active from +8 up or from −8 down.
The target in test [20] is NADPH oxidase 5 (Homo sapiens) (UniProt Q96PH1). The experiment in a line: NOX5-dependent H2O2 signal modulators, primary screen, NOX inhibitor project, cell-based, HEK293-NOX5, Amplex Red fluorescence (AID 1161). The settings on record: HEK293-NOX5, ionomycin, 45 min, higher = more signal.
Chain of NADPH oxidase 5 (Homo sapiens) (Q96PH1 whole entry, looked up): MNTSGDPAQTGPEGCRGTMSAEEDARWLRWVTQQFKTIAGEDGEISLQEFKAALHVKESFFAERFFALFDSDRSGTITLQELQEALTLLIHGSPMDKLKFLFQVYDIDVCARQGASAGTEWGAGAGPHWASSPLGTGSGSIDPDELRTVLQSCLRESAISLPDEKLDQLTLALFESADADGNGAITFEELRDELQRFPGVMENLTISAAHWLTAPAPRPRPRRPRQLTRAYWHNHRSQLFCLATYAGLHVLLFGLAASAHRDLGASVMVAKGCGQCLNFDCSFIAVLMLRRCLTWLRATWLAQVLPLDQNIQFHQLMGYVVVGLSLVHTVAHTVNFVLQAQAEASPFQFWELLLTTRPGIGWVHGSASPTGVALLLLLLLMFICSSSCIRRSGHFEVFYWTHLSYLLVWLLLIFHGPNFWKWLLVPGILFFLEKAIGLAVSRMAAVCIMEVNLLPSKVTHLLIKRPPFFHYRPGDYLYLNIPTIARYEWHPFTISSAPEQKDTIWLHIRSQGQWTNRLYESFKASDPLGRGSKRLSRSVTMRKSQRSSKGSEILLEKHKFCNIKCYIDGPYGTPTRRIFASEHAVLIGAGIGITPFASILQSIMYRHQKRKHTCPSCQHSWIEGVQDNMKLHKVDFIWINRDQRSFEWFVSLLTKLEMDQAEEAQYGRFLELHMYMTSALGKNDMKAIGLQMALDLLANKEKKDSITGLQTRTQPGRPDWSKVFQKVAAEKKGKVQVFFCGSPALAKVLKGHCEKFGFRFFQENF

SMILES strings stand for the structures. Calls of active or inactive are those of the source. Unless noted, how the calls were made is not given here.

Chain of NADPH oxidase 4 (Homo sapiens) (Q9NPH5 whole entry, looked up): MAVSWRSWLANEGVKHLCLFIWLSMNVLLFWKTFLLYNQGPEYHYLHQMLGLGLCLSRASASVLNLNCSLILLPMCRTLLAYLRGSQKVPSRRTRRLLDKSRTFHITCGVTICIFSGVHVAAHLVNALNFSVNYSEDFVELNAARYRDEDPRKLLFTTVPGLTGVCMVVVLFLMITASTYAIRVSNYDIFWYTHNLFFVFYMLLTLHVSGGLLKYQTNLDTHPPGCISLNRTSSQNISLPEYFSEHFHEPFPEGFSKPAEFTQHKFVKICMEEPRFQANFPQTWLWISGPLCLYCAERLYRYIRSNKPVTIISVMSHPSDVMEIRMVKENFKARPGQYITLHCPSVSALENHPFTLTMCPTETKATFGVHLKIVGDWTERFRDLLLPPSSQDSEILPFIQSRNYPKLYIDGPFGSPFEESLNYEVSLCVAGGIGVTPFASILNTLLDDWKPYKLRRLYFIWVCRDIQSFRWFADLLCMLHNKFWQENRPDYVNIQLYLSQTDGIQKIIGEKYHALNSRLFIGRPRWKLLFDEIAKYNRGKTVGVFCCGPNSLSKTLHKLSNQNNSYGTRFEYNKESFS

Consider `C#CCCCON=C1C[C@@H](O)[C@@H](O)[C@@H]2[C@@H]3C(=O)N(C4CCCCC4)C(=O)[C@@H]3CC[C@@H]12`, for which the composite z-score in [1] was -0.0633; in [6], -0.383; in test [7], -0.286; with Torsin-1A (Homo sapiens) [8] it was -0.0195; in the test with Torsin-1A (Homo sapiens) [9] it was -0.336; in test [10], 0.353. Also, in test [12], the composite z-score is -0.276. For the same compound, the z-score in test [2] was 0.0192 (inactive); in test [3], -0.356 (inactive); in test [4], 1.78 (inactive); in test [5], -0.0263 (inactive); in [11], 0.0164 (inactive); in test [13] it was 1.17 (inactive). In addition, the z-score was -0.164 (inactive) in test [14]; -0.492 (inactive) in [15]; 0.132 (inactive) in test [16]; -0.25 in test [17]; 1.13 (inactive) in test [18]; 0.699 (inactive) in [19]. In addition, in test [20], the z-score is -0.0773.
`O=C1[C@H]2[C@H]3[C@H](O)[C@H](O)CC(=NOC[C@@H](O)COCc4ccco4)[C@@H]3CC[C@H]2C(=O)N1C1CCCCC1`: the composite z-score was 0.124 in [1]; -0.256 in [6]; -0.195 in test [7]; 3.38 in the test with Torsin-1A (Homo sapiens) [8]; 1.25 with Torsin-1A (Homo sapiens) [9]; 1.94 in test [10]. Besides, the composite z-score in test [12] stood at 0.0616. Further, the z-score was -0.234 (inactive) in [2]; 0.321 (inactive) in test [3]; 3.23 (inactive) in test [4]; 0.148 (inactive) in test [5]; 0.38 (inactive) in [11]; 7.07 (inactive) in [13]. For the same compound, the z-score in test [14] is 0.409 (inactive); in [15] it was 0.347 (inactive); in test [16], 0.329 (inactive); in test [17], -0.9; in test [18], -0.0721 (inactive); in test [19], 0.721 (inactive). Moreover, the z-score in test [20] came out at 0.475.
As to `O=C1[C@H]2CCn3c(=O)n(Cc4cc5c(cc4Cl)OCO5)c(=O)n3[C@H]2[C@H](O)[C@@H]2O[C@H]12`, the composite z-score in test [1] is -0.509; in [6], -0.0064; in [7], -0.215; with Torsin-1A (Homo sapiens) [8], -0.22; in the test with Torsin-1A (Homo sapiens) [9] it was -0.343; in test [10], 0.853. For the same compound, in [12], the composite z-score was -0.196. Besides, the z-score was -0.926 (inactive) in test [2]; 0.529 (inactive) in [3]; -0.925 (inactive) in test [4]; -0.0963 (inactive) in test [5]; 0.709 (inactive) in [11]; 0.439 (inactive) in test [13]. Besides, the z-score is -0.511 (inactive) in test [14]; -0.277 (inactive) in test [15]; -0.212 (inactive) in test [16]; 0.489 in [17]; -0.664 (inactive) in test [18]; 0.135 (inactive) in test [19]. In addition, the z-score in test [20] turned out to be 0.336.
For the compound `O=C1CCCC=C1C(O)C1CCCCC1` (stereo not given), the composite z-score was -0.028 in test [1]; -0.234 in test [6]; -0.122 in test [7]; -0.19 in the test with Torsin-1A (Homo sapiens) [8]; 0.44 in the test with Torsin-1A (Homo sapiens) [9]; 0.628 in test [10]. This compound yielded a composite z-score in test [12] of -0.312. In addition, the z-score in test [2] is 0.869 (inactive); in [3], 0.993 (inactive); in test [4] it was 0.198 (inactive); in [5], 0.85 (inactive); in test [11], 0.411 (inactive); in [13], -0.0549 (inactive). The z-score is 0.494 (inactive) in test [14]; -0.663 (inactive) in [15]; 0.0748 (inactive) in [16]; -0.178 in test [17]; 1.46 (inactive) in test [18]; -0.419 (inactive) in [19]. This compound also came in with a z-score in test [20] of -0.928.
Regarding `COC(=O)[C@@H]1CC[C@H](C)[C@@H](c2ccc(Br)cc2)N1`, the composite z-score in test [1] was 0.224; in test [6] it was 0.0708; in test [7] it was 0.0705; in the test with Torsin-1A (Homo sapiens) [8] it was 0.387; with Torsin-1A (Homo sapiens) [9], 0.0795; in test [10] it was -0.0173. In test [12], this compound displayed a composite z-score of -0.0879. Also, the z-score is 0.336 (inactive) in [2]; -0.984 (inactive) in test [3]; 0.372 (inactive) in test [4]; -0.257 (inactive) in [5]; -0.824 (inactive) in test [11]; -0.452 (inactive) in [13]. Further, the z-score in test [14] was -0.219 (inactive); in [15] it was -0.772 (inactive); in [16], -0.0454 (inactive); in [17], -0.0984; in test [18] it was 1.62 (inactive); in test [19], -1.48 (inactive). Also, in [20], the z-score was -0.595.
